Source: PubChem BioAssay (National Center for Advancing Translational Sciences (NCATS))
Only some compounds are listed: those with a hit (about 19% of all), similar ones and a draw of the others.
HT1080NT lethal = qHTS for induction of synthetic lethality in tumor cells producing 2HG: qHTS for the HT-1080-NT fibrosarcoma cell line. hit rate 1.6% among 360,000. Potency, µM (highest dose often 46.1 µM), inactives show at the top dose activity, negative = less viability, usual class: cytotoxic. HT-1080-NT fibrosarcoma viability, CellTiter-Glo ATP luminescence, 48 h. AID 686970, 2013;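 further: NT is the 2HG producing partner of a matched IDH1 knockdown line; potency means the concentration at half of the fitted maximal effect; 0% = DMSO-treated cells and -100% = media-only wells without cells; nearly all actives have a fitted effect of over 55% in size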
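Read-out is CellTiter-Glo luminescence after 10 minutes at room temperature, following 48 hours' compound treatment of HT-1080-NT cells (750 cells/well, RPMI, 5% FBS, 37 degrees C).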
HT1080 IDH1KD tx = qHTS for induction of synthetic lethality in tumor cells producing 2HG: qHTS for the HT-1080-IDH1KD cell line. HT-1080 IDH1 knockdown viability, ATP luminescence, 48 h. Potency, µM (doses to about 46.1 µM), inactives show at the highest dose activity, negative = toxicity, actives largely listed as cytotoxic. hit rate 2% among 360,000. AID 686971, 2013;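 further: potency means the concentration at half of the fitted maximal effect; 0% = DMSO wells and -100% = cell-free medium wells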
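Luminescent ATP read-out (CellTiter-Glo, 10 min at room temperature) after 48 h compound exposure at 37 °C gave viability of IDH1-knockdown HT-1080 cells. Activity was normalised to DMSO and cell-free wells, then fitted as concentration-response curves.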
TDP1 cell CPT = qHTS for Inhibitors of human tyrosyl-DNA phosphodiesterase 1 (TDP1): qHTS in cells in presence of CPT; chicken DT40 Tdp1-/-;hTDP1 cells + 20 nM CPT, ATP luminescence, 48 h; Potency, µM (top dose mostly 46.2 µM), for inactives: top-dose activity change, negative = growth inhibition, usual class: inhibitors; hit rate 12% among 420,000; AID 686979, 2013; further: potency means the concentration at half of the fitted maximal effect; nearly all actives have a fitted effect of over 55% in size
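Chicken DT40 Tdp1-/- cells stably complemented with human TDP1 were seeded at 400 cells/well in medium containing 20 nM camptothecin, exposed to pin-transferred compounds, and grown at 37 °C for at least 48 hr. Viability was read as ATP luminescence.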
IL-1B inflam inh = qHTS for Inhibitors of Inflammasome Signaling: IL-1-beta AlphaLISA Primary Screen; hit rate 4.7% among 360,000; THP-1 LPS/ATP IL-1B secretion, AlphaLISA, 16 h; active compounds read low; activity change, % at 57.5 µM; in the data active means activity change below about -50%; inconclusive means mostly about -30% to -49%
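Secreted IL-1B measured by AlphaLISA bead assay after 16 h compound exposure of THP-1 cells; compounds (final up to 57.5 uM) added 1 h before LPS (250 ng/mL) and ATP (1.25 mM) stimulation; lower signal means less secretion.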
TDP1 cell noCPT = qHTS for Inhibitors of human tyrosyl-DNA phosphodiesterase 1 (TDP1): qHTS in cells in absence of CPT. DT40 Tdp1-/- hTDP1 cells, no CPT, ATP luminescence, 48 h. Potency, µM (highest dose often 46.2 µM), for the others: top-dose activity change, negative = growth inhibition, usual class: inhibitors. hit rate 15% among 420,000; further: potency means the concentration at half of the fitted maximal effect; nearly all actives have a fitted effect of over 55% in size
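No-CPT arm: Tdp1-/-;hTDP1 DT40 cells (400/well) plus compounds, incubated ≥48 hr at 37 °C. Readout CellTiter-Glo luminescence.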
Active calls of the source: *; ? = inconclusive; / = no result shown; [ ] = another dose, or the depositor's remark. Unless noted, the call rests on the fitted dose curve; in most records, active means well fitted curve in the direction sought with a large enough effect; inconclusive means small, poorly fitted or top-dose-only effect, or another doubt; inactive means no such curve, though single readings can be large; an effect the other way counts as inactive or inconclusive. Unless noted, on the % scale 0 is the no-effect control and ±100 the full control effect.

SMILES | HT1080NT lethal | HT1080 IDH1KD tx | TDP1 cell CPT | IL-1B inflam inh | TDP1 cell noCPT
CC(C)Cn1c(-c2ccccc2)nc(=S)c2c1CCCC2 | 11.6% | 15.5% | ? | 9.5 | ?
CN(C)c1ncc2nc(-c3ccc(Cl)cc3)c(=O)n(C[C@H]3CCCO3)c2n1 | / | / | 8.6% | / | 16.3%
COc1ccc(NC(=O)C(=O)NCCC2CCCCN2S(=O)(=O)c2cccs2)cc1 (centres undefined) | ? | 5.8µM* | 3.66µM* | -27.2 | 4.61µM*
Cc1ccc(NC(=O)CN2C(=O)CSc3ccc(S(=O)(=O)N4CCCC4)cc32)cc1F | / | / | ? | / | 23.1µM*
COc1ccc(/C=N/N(CCC(=O)NC(C)(C)C)C2=NS(=O)(=O)c3ccccc32)cc1 | -1.9% | 3.1% | 20.6µM* | -1.0 | 20.6µM*
Cc1ccc(NC(=O)c2cc(C(=O)c3cc(Cl)ccc3O)cn(-c3ccc(C)cc3)c2=O)cc1 | -0.8% | -6.8% | 18.4µM* | 0.0 | 20.6µM*
O=C(NCc1cccs1)c1ccc(-c2ccc(F)c(F)c2)c2ccoc12 | ? | ? | 11.6µM* | / | 10.3µM*
O=C(Nc1ccccc1)Nc1ccc2ocnc2c1 | 11.7% | 29.7% | 9.7% | -15.8 | -8.0%
O=C(NCCc1ccc(F)cc1)N[C@@H](Cc1ccccc1)C(=O)O | 8.2% | 4.4% | 3.2% | 7.6 | 4.3%
CCN(CC)C(=O)c1c(NC(=O)c2ccccc2F)sc2c1CCC(C(C)(C)C)C2 (centres undefined) | / | / | 23.1µM* | / | ?
Cc1c(C(=O)N2CCCCCC2)c(S(=O)(=O)N(Cc2ccccc2)C(C)(C)C)c(C)n1C | / | / | ? | / | 20.6µM*
Cc1ccc(Cl)cc1N1CCN(C(=O)Cc2csc(Nc3nc(=S)[nH]c4ccccc34)n2)CC1 | 0.6% | 9.0% | 13µM* | 30.7 | 14.6µM*
CCC(=O)Nc1nc2ccc(NC(=O)c3cc(OC)c(OC)c(OC)c3)cc2s1 | -25.8% | -16.3% | ? | -52.5* | 20.6µM*
CN1CC(=O)Nc2ccc(Br)cc2C1=O | 6.6% | 3.9% | -3.0% | -5.0 | -1.2%
Cc1ccc(NC(=O)c2cnc(N3CCN(c4ccccn4)CC3)c3ccccc23)c(Br)c1 | -14.4% | ? | 14.6µM* | -28.4 | 13µM*
CCC(=O)N1c2ccccc2[C@@H](N(C(C)=O)c2ccccc2)C[C@H]1C | -0.1% | -3.7% | -24.4% | -12.7 | -23.9%
CCOC(=O)[C@]12CCC=C1N(Cc1cccc3ccccc13)C(=O)[C@H](CC(=O)NCCCOC)C2 | 11.1% | -1.4% | 18.4µM* | 22.5 | 14.6µM*
COc1ccc(OC)c(N(CCN2C(=O)c3ccccc3C2=O)C(=O)C2CCC(=O)C2C)c1 (centres undefined) | 4.6% | -0.6% | -2.2% | 4.2 | 5.6%
O=C(c1cnccn1)N1CCC[C@@]2(CCN(c3ccccn3)C2)C1 | / | / | 12.5% | / | -17.8%
CC(C)(C)NC(=O)CON=C1c2ccccc2-c2ccccc21 | -0.9% | -0.8% | 23.1µM* | ? | 23.1µM*
O=C(NCC(c1cccnc1)N1CCN(c2ccc(F)cc2)CC1)c1ccc(F)cc1 (centres undefined) | -4.3% | -4.7% | ? | 8.8 | 16.4µM*
COc1cccc(OC)c1C(=O)OCC(=O)NCc1ccco1 | 5.2%[9.24 µM] | 3.0% | 3.7% | -3.6 | 3.5%
Cc1ccc(NCc2cccc(B(O)O)c2)cc1 | -2.0% | -15.6% | -26.9% | -94.8* | -25.6%
COc1ccc(C(=O)CCNc2ccc3c(c2)OCCO3)cc1 | 4.3% | -7.3% | 14.6µM* | -52.7* | 13µM*
CCOC(=O)c1sc(NC(=O)CN2C(=O)NC3(CCC(C)CC3)C2=O)c(C(=O)OCC)c1C (centres undefined) | 19.9% | 4.0% | -55.8% | 0.0 | -58.0%
CCOC(=O)C1CCN(c2nc(-c3ccc(C)cc3)nc3ccccc23)CC1 | -10.6% | -23.2% | 2.5% | 0.0 | -28.6%
